Compound activity: PubChem BioAssay, National Center for Advancing Translational Sciences (NCATS)
A selection: hits, their analogues and other compounds. The true share with any hit is near 3.3%.
LmPK inhibitor: qHTS Assay for Inhibitors of Leishmania Mexicana Pyruvate Kinase (LmPK); actives 0.37% (n = 290,000); AID 1721, 2009; Q27686; purified LmPK, Kinase-Glo ATP luminescence, 1 h; Potency, µM (top dose mostly 57.5 µM), without a hit: top-dose activity change, negative = inhibition, actives largely listed as inhibitors
Target sequence (Q27686 whole entry, looked up): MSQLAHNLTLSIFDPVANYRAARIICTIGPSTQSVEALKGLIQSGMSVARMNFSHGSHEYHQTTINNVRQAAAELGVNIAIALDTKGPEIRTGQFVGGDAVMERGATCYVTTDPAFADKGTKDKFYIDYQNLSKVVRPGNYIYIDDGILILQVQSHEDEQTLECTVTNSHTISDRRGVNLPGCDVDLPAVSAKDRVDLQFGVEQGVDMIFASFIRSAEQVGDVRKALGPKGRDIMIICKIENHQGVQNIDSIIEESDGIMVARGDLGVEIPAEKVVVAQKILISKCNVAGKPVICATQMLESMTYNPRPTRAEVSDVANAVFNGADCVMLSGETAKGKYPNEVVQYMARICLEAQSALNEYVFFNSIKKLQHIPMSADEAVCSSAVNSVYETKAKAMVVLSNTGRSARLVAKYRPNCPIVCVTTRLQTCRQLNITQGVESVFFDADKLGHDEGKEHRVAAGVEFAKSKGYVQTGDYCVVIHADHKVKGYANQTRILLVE
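ATP generated from ADP (0.1 mM) and PEP (0.5 mM) by 0.1 nM LmPK over 1 h at room temperature (pH 7.2 imidazole buffer) was detected by coupled luciferase luminescence. Values were normalized to uninhibited and no-enzyme wells.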
RE007 growth inh: qHTS Assay for Inhibitors of the HIV-1 protein Vpr. AID 651644, 2012. Potency, µM (series often up to 92.2 µM), inactives show top-dose activity change, negative = less growth, most hits filed as inhibitors. S. pombe RE007 Vpr strain, BacTiter-Glo ATP luminescence, 24 h. actives 0.21% (n = 360,000); active = well fitted falling curve with a large enough effect; inconclusive = small, poorly fitted or top-dose-only effect; inactive = no such curve, though single readings can be large or run the other way; note: nearly all actives have a fitted effect of over 50% in size
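Fission yeast strain RE007, carrying one chromosomally integrated HIV-1 vpr copy, was seeded at OD 0.01 in PMG+AL medium with 23 nL pinned compound. After 24 h at 30 °C and 99% humidity, viability was read by BacTiter-Glo luminescence.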
Sm TGR block: qHTS Assay for the Inhibitors of Schistosoma Mansoni Peroxiredoxins | Schistosoma mansoni thioredoxin glutathione reductase (TGR), Q962Y6 | purified TGR, DTNB reduction, TNB absorbance 405 nm | Potency, µM (doses to about 114 µM), for inactives: at the top dose activity change, negative = inhibition, usual class: inhibitors | actives 3% (n = 360,000) | AID 485364, 2010; note: nearly all actives have a fitted effect of over 60% in size
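First, TGR (20 nM dispensed) and NADPH were mixed with compound. Second, a 15 min room-temperature incubation followed. Third, further NADPH and then DTNB were added to start the reaction. Finally, TNB absorbance was monitored kinetically.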
FBPA Giardia inh: qHTS Assay for Inhibitors of Fructose-1,6-bisphosphate Aldolase from Giardia Lamblia. A8B2U2. purified Giardia FBPA. Potency, µM (titrated, usually from 59.6 µM), for the others: at the top dose activity, negative = inhibition, actives largely listed as inhibitors. actives 0.71% (n = 290,000). AID 2451, 2010; note: nearly all actives have a fitted effect of over 55% in size
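Giardia FBPA (40 nM reagent) was preincubated 10 min at RT with compound (up to 57.5 uM final), then substrate plus GAPDH/TPI/NAD/arsenate coupling system with diaphorase/resazurin was added; resorufin fluorescence (525/598 nm) was read after 20 min.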
TbPYK inhibitor: qHTS of Trypanosoma Brucei Inhibitors; Potency, µM (series often up to 76.8 µM), for the others: at the highest dose activity, negative = inhibition, usual class: inhibitors; actives 0.12% (n = 410,000); TbPYK enzyme, Kinase-Glo Plus ATP luminescence, 45 min; AID 624173, 2012; pyruvate kinase (Trypanosoma brucei), Q57TT1; note: nearly all actives have a fitted effect of over 50% in size
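Quantitative HTS: titrated library compounds versus trypanosomal pyruvate kinase in TEA buffer (pH 7.2) containing KCl, MgCl2, BSA and Tween-20. Reactions were initiated with ADP, 130 uM final. Kinase-Glo Plus luminescence was read after 45 min at RT.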
* marks the source's active call; other numbers are inactive results; ? = inconclusive; . = not tested or not shown. Unless noted, calls come from the whole dose curve; as a rule, active = well fitted curve in the direction sought with a large enough effect; inconclusive = small, poorly fitted or top-dose-only effect, or another doubt; inactive = no such curve, though single readings can be large; an effect the other way counts as inactive or inconclusive. % is set by controls: 0 for no effect and ±100 for the full control effect; potency is the fitted concentration of half-maximal effect.

SMILES | LmPK inhibitor | RE007 growth inh | Sm TGR block | FBPA Giardia inh | TbPYK inhibitor
Nc1c(C(=O)NCCN2CCOCC2)c2nc3ccccc3nc2n1Cc1ccco1 | -1% | -4% | ? | -12% | -2%
CCOc1ccc(NC(=O)CN2CCN(Cc3c(F)cccc3F)CC2)cc1 | 7% | -9% | 0% | 6% | 2%
Cc1c(Cl)cnc(NC(=O)COC(=O)[C@@H](NC(=O)c2ccco2)C(C)C)c1Cl | . | -5% | . | . | 0%
CC(C)(C)NC(=O)N1CCn2cccc2C1c1ccccc1F (stereo unspecified) | 3% | 1% | -18% | -5% | 6%
COc1ccc(C[C@@H]2CN3C(=NC[C@@H]3C)N2C[C@H](C)NC(=O)c2ccc(C)c(Br)c2)cc1 | 1% | -9% | 22µM* | -1% | 0%
CC(=O)c1cccc(NC(=O)c2noc3c2CSc2ccccc2-3)c1 | . | . | 11µM* | . | -3%
Cc1cc2c3c(c1)C(C)CC(C)(C)N3C(=O)C2=O (stereo unspecified) | -2% | 9% | . | -9% | -2%
O=C(OCc1ccco1)c1ccc(S(=O)(=O)N2CCCCC2)cc1 | 10% | -2% | 7.1µM* | 5% | -23%
CC(=O)c1ccc(-c2ccc(C(=O)NCC(c3ccco3)N(C)C)o2)cc1 (stereo unspecified) | . | -22% | . | . | -4%
O=C(CSc1nnc(-c2cccs2)n1Cc1ccco1)Nc1ccc2c(c1)OCO2 | 5% | 15% | -9% | -4% | -4%
Cc1ccnc(NC(c2ccccc2O)c2oc(CO)cc(=O)c2O)c1 (stereo unspecified) | 22% | -14% | 1.8µM* | ? | -6%
Cc1ccc(-c2nc(CS(=O)CC(=O)NCc3ccc4c(c3)OCO4)c(C)o2)cc1 (stereo unspecified) | -3% | -25% | 22µM* | -5% | -9%
CC(=O)Nc1ccc(S(=O)(=O)N(C)CC(=O)Nc2ccc(F)c(F)c2F)cc1 | . | -1% | -6% | . | 5%
COc1ccc(CCNC(=O)C(=O)NCC(c2ccco2)S(=O)(=O)c2cccs2)cc1 (stereo unspecified) | . | . | 32µM* | . | -1%
Cc1c(N2C(=O)/C(=C\c3cccc4ccccc34)SC2=S)c(=O)n(-c2ccccc2)n1C | 4% | 1% | 2% | -3% | -3%
CC(O)c1nc2ccccc2n1Cc1ccccc1 (stereo unspecified) | -3% | -13% | 5.6µM* | -6% | -3%
Cc1cc(C)nc(SCc2ccc(C(=O)N/N=C/c3ccco3)cc2)n1 | 4% | 10% | 32µM* | -18% | -19%
Cc1ccc2c(c1)C(CCN)C(=O)N2Cc1ccccc1 (stereo unspecified) | 0% | -1% | -11% | -18% | 1%
OC(C#CCN1CCOCC1)(c1ccccc1)C1CCCC1 (stereo unspecified) | -6% | 10% | ? | -10% | 4%
O=C(NCc1ccc(Cl)cc1)c1cccc(NC(=O)c2ccccc2)c1 | -1% | ? | -5% | 5% | 0%
Nc1nc(SCC(=O)c2cc(F)ccc2F)n[nH]1 | 2% | 1% | 1% | -9% | -2%
O=C1CCN(c2ccc([N+](=O)[O-])cc2F)CC1 | -2% | 15% | 40µM* | 4% | -4%
COc1ccccc1Nc1ccc([N+](=O)[O-])cc1N | 4% | 9% | 1% | -15% | -1%
O=C(NCC(c1cccs1)S(=O)(=O)c1cccs1)c1cccc(F)c1 (stereo unspecified) | . | . | 20µM* | . | 0%
O=C(c1ccco1)N1CCN(c2ccc([N+](=O)[O-])cc2F)CC1 | -2% | -3% | 35µM* | . | 3%
Cc1ccc([N+](=O)[O-])cc1NC(=S)NC(=O)C(C)(C)C | 5% | -9% | 45µM* | 17% | -6%
